How the values were obtained:
Conditions in all cases: concentration: 1 μM, replicates: in singlicate; n = 1
PKAC-alpha = system: T1, PKAC-alpha
T1 construct: gene PRKACA

PKAC-beta = system: T2, PKAC-beta
T2 construct: gene PRKACB

PKMYT1 = system: PKMYT1
PKN1 = system: PKN1
PKN2 = system: PKN2
PLK1 = system: PLK1
PLK2 = system: PLK2
PLK3 = system: PLK3
PLK4 = system: PLK4
PRKCD = system: PRKCD
PRKCE = system: PRKCE
PRKCH = system: PRKCH
PRKCI = system: PRKCI
PRKCQ = system: PRKCQ
PRKD1 = system: PRKD1
PRKD2 = system: PRKD2
PRKD3 = system: PRKD3
PRKG1 = system: PRKG1
PRKG2 = system: PRKG2
PRKR = system: T3, PRKR
T3 construct: gene EIF2AK2
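Also: KINOMEscan kinase panel screen.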

Row | Structure (SMILES) | %Inh (PKAC-alpha) [%] | %Inh (PKAC-beta) [%] | %Inh (PKMYT1) [%] | %Inh (PKN1) [%] | %Inh (PKN2) [%] | %Inh (PLK1) [%] | %Inh (PLK2) [%] | %Inh (PLK3) [%] | %Inh (PLK4) [%] | %Inh (PRKCD) [%] | %Inh (PRKCE) [%] | %Inh (PRKCH) [%] | %Inh (PRKCI) [%] | %Inh (PRKCQ) [%] | %Inh (PRKD1) [%] | %Inh (PRKD2) [%] | %Inh (PRKD3) [%] | %Inh (PRKG1) [%] | %Inh (PRKG2) [%] | %Inh (PRKR) [%]
1 | O=C(Nc1n[nH]c2cc(-c3ccccc3F)ccc12)C1CC1 [SB-733371] | 0 | 20 | 0 | 0 | 14 | 0 | 0 | 3 | 9 | 0 | 21 | 0 | 0 | 0 | 0 | 0 | 0 | 0 | 0 | 0
2 | CN1C(=O)C(Nc2cc(Cl)c(O)c(Cl)c2)=C(c2ccc(Cl)cc2)C1=O [SB-404321] | 0 | 0 | 0 | 0 | 0 | 0 | 0 | 0 | 0 | 0 | 0 | 0 | 3 | 0 | 54 | 0 | 0 | 0 | 0 | 4
3 | COc1cc2ncn(-c3cc(OCCCc4ccccc4)c(C(N)=O)s3)c2cc1OC [GSK205189] | 0 | 5 | 0 | 0 | 16 | – | 98.2 | 92.3 | 0 | 0 | 0 | 0 | 13 | 19 | 0 | 23 | 0 | 0 | 0 | 0
4 | Nc1nc(-c2ccccc2F)c(-c2ccnc3ccccc23)s1 [GW560459] | 0 | 3 | 0 | 3 | 0 | 2 | 0 | 0 | 0 | 0 | 17 | 11 | 13 | 0 | 0 | 0 | 27 | 1 | 0 | 0
5 | Cl.c1ccc(Cn2cnc3cc(Nc4ncnc5ccccc45)ccc32)cc1 [GW272142] | 0 | 0 | 0 | 0 | 0 | 0 | 0 | 0 | 0 | 0 | 4 | 0 | 0 | 0 | 0 | 1 | 0 | 0 | 0 | 0
6 | COc1ccc(-c2cc3c(C)nc(N)nc3n([C@H]3CC[C@H](OCCO)CC3)c2=O)cn1 | 3 | 0 | 0 | 5 | 0 | 0 | 0 | 0 | 1 | 2 | 14 | 0 | 18 | 0 | 2 | 0 | 9 | 0 | 0 | 0
7 | Cn1c(=O)c(F)c(Nc2ccc(I)cc2F)c2c(=O)n(OC[C@H](O)CO)cnc21 | 10 | 35 | 0 | 0 | 0 | 14 | 0 | 0 | 4 | 4 | 0 | 0 | 34 | 6 | 0 | 0 | 0 | 8 | 7 | 0
8 | COC(=O)c1c(-c2ccccc2)c2cc(C)ccc2c(=O)n1Cc1ccccc1 | 0 | 0 | 13 | 0 | 0 | 0 | 0 | 0 | 0 | 3 | 0 | 0 | 0 | 36 | 0 | 8 | 0 | 0 | 0 | 0
9 | COC(=O)c1c(-c2ccccc2)c2cc(Br)ccc2c(=O)n1Cc1ccc(NC(=O)CCC(=O)O)cc1 | 33 | 0 | 10 | 0 | 0 | 0 | 14 | 5 | 15 | 0 | 0 | 7 | 0 | 21 | 0 | 0 | 0 | 0 | 0 | 0
10 | Cc1c(Cn2c(C)nn3c(=O)cc(N4CCO[C@H](C)C4)nc23)cccc1C(F)(F)F [GSK2373690] | 0 | 11 | 11 | 0 | 0 | 0 | 0 | 0 | 0 | 0 | 0 | 35 | 26 | 17 | 0 | 0 | 0 | 15 | 0 | 0
11 | O=C(Nc1ccc2c(c1)OCO2)NC1CCN(c2ccnc(NCc3ccc(F)cc3)n2)CC1 [GSK1379859] | 12 | 0 | 0 | 0 | 0 | 0 | 0 | 0 | 9 | 7 | 0 | 16 | 0 | 18 | 0 | 0 | 34 | 0 | 0 | 0

Source: publication PMC5540273 (PLoS ONE, 2017)
